The sample as a whole holds a higher share of hits than the screen did.
mHTT CaM bind: inhibitors of human mutant huntingtin-calmodulin interaction. P42858. AlphaScreen His-mHTT/GST-CaM binding, luminescence. inhibition, % at 15 µM. hit rate 3.6% among 190,000. AID 1671202;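 further: 0% = both proteins with DMSO and 100% = one protein alone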
Pf apPOL inh: Pf-apPOL DNA polymerase inhibition. Recombinant Pf-apPOL, molecular beacon fluorescence, 1.5 h. inhibition, % at 10 µM. hit rate 0.25% among 210,000. AID 1794808
An asterisk follows results filed as active; i = inactive; · = no result given; + = active, no number. No stated cut-off is given here; in the data, active means inhibition above about 50%; inactive means the rest.

SMILES	mHTT CaM bind	Pf apPOL inh
COc1ccc(C)cc1NS(=O)(=O)c1cccc2cccnc12	-3	-1
O=C(c1ccccc1)C1CN(Cc2ccccc2)CCC1(O)c1ccccc1 (centres undefined)	70*	-1
COc1ccc(N2CCN(c3ncc4c(n3)CCN(Cc3ccccc3C)C4)CC2)cc1	10	-2
c1cnc(-c2noc(C3CCCCN3CC3CC3)n2)cn1 (centres undefined)	27	-6
Cc1c(C(=O)NCCN2CCCC2)oc2ccc(S(=O)(=O)N3CCOCC3)cc12	-1	-13
Cc1ccc(-c2nc(-c3ccc4nncn4c3)no2)cc1	4	1
COC(=O)C1CCN(Cc2cc(=O)oc3c(C)c(O)ccc23)CC1	5	-2
COc1cccc(S(=O)(=O)N2CCC(Cc3nc4cccnc4n3CC(C)C)C2)c1 (centres undefined)	6	-5
CCN(CC)C(=O)COc1ccc2c3c(c(=O)oc2c1)CCC3	1	-2
O=C(Nc1ccc(N2CCCN(C(=O)C3CC3)CC2)cc1)c1cc(-c2ccccc2)on1	13	-4
COc1cccc2cc(C(=O)Nc3cccc(C)c3)c(=Nc3ccc(C(=O)O)cc3)oc12	8	-4
CC1C(=O)N(c2ccc(F)cc2F)CCN1C(=O)COc1ccc(Cl)cc1 (centres undefined)	-4	-7
CC[C@@H]1CC=C[C@H]2[C@H]1C(=O)N(Cc1ccccc1)[C@H]2c1ccc(C(F)(F)F)cc1	71*	-4
CCCCN(CC)S(=O)(=O)c1ccc(C(=O)Nc2nnc(CC)o2)cc1	24	-2
N#C/C(=C\c1cn[nH]c1-c1ccccc1)S(=O)(=O)c1ccc(Cl)cc1	89*	12
COc1cc(C2CC(=O)Oc3c(C(C)C)ccc(C)c32)cc(OC)c1OC (centres undefined)	-9	-5
Cc1ccnc(Nc2nc(CC(=O)Nc3nnc(C)s3)cs2)c1	56*	22
COCCn1cc2c3c(cccc31)CN(C(=O)c1ccc(OC)cc1C)CC2	51*	-3
N#CC1=C(N)Oc2n[nH]c(-c3ccccn3)c2C1c1ccc(F)cc1 (centres undefined)	65*	5
O=C1/C(=C/c2cccnc2)CC/C1=C\c1cccnc1	4	1
Brc1ccc2c(c1)C1CC(c3cccs3)=NN1C1(CCCC1)O2 (centres undefined)	72*	-3
O=C(NC1CC(O)C(CO)C1)c1cc(Cl)ccc1Cl (centres undefined)	-11	-2
O=c1ccc(-c2ccccc2)nn1CCc1nc(-c2cccc(F)c2)no1	81*	-9
Cc1cccc(CN2CCc3nc(N4CCN(c5ncccn5)CC4)ncc3C2)c1	100*	1
CCC(=O)N1CCCC1c1nc2ccccc2n1Cc1ccc(Br)cc1 (centres undefined)	-3	-6
SMILES	mHTT CaM bind	Pf apPOL inh
COc1ccc(CCN2CC(C(=O)NCc3ccc(C)cc3)CC2=O)cc1OC (centres undefined)	0	-6
Cc1cccc(NC(=O)N2CCC3(C2)Nc2cccnc2NC3=NCc2ccccc2)c1 (centres undefined)	-1	-2
COc1ccc(NCc2ccccc2[N+](=O)[O-])cc1OC	64*	4
Cc1ccc(-c2nnc(N3CCC(C(=O)NCc4ccc5c(c4)OCO5)CC3)o2)cc1	13	-1
Cc1ccc(F)cc1NC(=O)Cn1[nH]c2c(cnc3ccc(F)cc32)c1=O	95*	1
CCN(CCC#N)c1ccccc1	-4	-4
O=C(NCC1COC2(CCCC2)O1)c1cccc([N+](=O)[O-])c1 (centres undefined)	-4	-4
COc1ccc(-c2nnc(NC(=O)c3ccc(S(=O)(=O)N4CCOCC4)cc3)o2)c(OC)c1	54*	6
CC(=O)N1c2ccccc2NC2=C(C(=O)CC(c3ccc(F)cc3)C2)C1c1cccnc1 (centres undefined)	6	1
O=C1CC[C@@H](O)CCN1CC[C@H](Sc1ccccc1)c1ccccc1	14	-4
O=C(NC(Nc1ccccc1Cl)C(Cl)(Cl)Cl)c1cc([N+](=O)[O-])cc([N+](=O)[O-])c1 (centres undefined)	61*	-5
O=C(NC1CCCC1)c1csc(-c2ccc(N3CCCCC3)nc2)n1	-2	2
CCc1ccccc1NC(=O)CSc1nc2[nH]ncc2c(=O)n1-c1cccc(Cl)c1	26	-10
Cn1cccc1CN(C(=O)c1ccc(Cl)c(Cl)c1)C1CC1	16	-4
CCN1C(=O)CC(C(=O)Nc2ccccc2F)SC1=Nc1ccc(F)cc1 (centres undefined)	-3	-1
Cc1ccc(C(=O)Nc2nnc3ccccn23)s1	91*	-10
CCN(C)c1nc(-c2ccccc2Cl)c2c(N)n(-c3ccccc3)nc2n1	20	0
O=C(c1ccccc1Cl)N1CCCCC1CCN1CCCCCC1 (centres undefined)	-5	-7
CCOc1ccc(C(=O)Nc2ccc(-n3nncc3-c3ccccc3)cc2)cc1OCC	20	-3
CC(=O)N1CCc2sc(S(=O)(=O)NCc3ccccc3C)cc2C1	-2	-4
N/C(=N\OS(=O)(=O)c1ccc(Cl)cc1)c1ccccn1	+	4

High-throughput results (PubChem BioAssay)
